The values that follow come from PubChem BioAssay (NCATS).

Inconclusive results are not listed. Activity calls are given as the source filed them. Calls follow the shape of the dose curve; as a rule, active = well fitted inhibition curve with a large enough effect; inconclusive = small, poorly fitted or top-dose-only effect; inactive = flat fitted curve, though single readings scatter.

Holding throughout (test): qHTS profiling for inhibitors of Plasmodium falciparum proliferation (AID 504749); also: nearly all actives have a fitted effect of over 60% in size
Common to all, as to conditions: P. falciparum in erythrocytes, SYBR Green DNA, 72 h; series mostly up to 28.7 µM
(qHTS replaces the single test concentration by a dilution series.)

For one assay, the system named is P94_40. The gist of the method:
(§1)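 Readout was DNA-dye fluorescence from lysed cultures, ex 485/em 535 nm. Parasitized red cells had grown 72 h with compound; data scaled between 0.29 uM artemisinin and DMSO wells and corrected using vehicle-only plates.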

A further assay deals with PAD. The gist of the method: as §1
Another assay relates to PC15. The gist of the method: as §1
A further assay relates to PC26. The gist of the method:
as §1

The test system of a further assay is PC49. The essentials:
as §1

A further assay concerns SC27B. The essentials: as §1
The next assay has as its system TAB109. The gist of the method: as §1
A further assay deals with TAB113. The gist of the method:
as §1

A further assay concerns TAB165. The gist of the method: as §1
The next assay deals with W2. The gist of the method: as §1
Potency is read from the fitted curve at half-maximal effect.

As for `Clc1ccccc1Cl`, the Potency entry with P94_40, with PAD, with PC15, with PC26, in the assay with PC49 and in the assay on SC27B was “inactive” each time. Besides, the Potency result in the assay with TAB109, in the assay with TAB113, in the assay on TAB165 and in the assay with W2 was “inactive” throughout.
For `C[CH2][Hg][S]c1ccccc1C(=O)O`, the Potency was 3.16 µM (active) in the assay with P94_40; 2.82 µM (active) in the assay with PAD; 4.47 µM (active) with PC15; 3.79 µM (active) with PC26; 2.24 µM (active) in the assay with PC49; 3.98 µM (active) with SC27B. Moreover, the Potency with TAB109 was 2.51 µM (active); with TAB113, 3.16 µM (active); in the assay with TAB165, 2.24 µM (active); in the assay with W2, 2.13 µM (active).
In the case of `COC1=CC=C2[C@H]3Cc4ccc(OC)c5c4[C@@]2(CCN3C)[C@H]1O5`, the Potency result in the assay with P94_40, in the assay with PAD, in the assay with PC15, in the assay with PC26, in the assay on PC49 and in the assay on SC27B was “inactive” throughout. Also, the Potency result with TAB109, with TAB113 and in the assay on TAB165 was “inactive” in each case.
As for `NCC(O)c1cccc(O)c1` (stereo not drawn), the Potency entry in the assay on P94_40, in the assay with PAD, in the assay with PC15, in the assay with PC26, in the assay with PC49 and in the assay with SC27B was “inactive” in each case. For the same compound, the Potency result with TAB109, with TAB113, in the assay with TAB165 and in the assay on W2 was “inactive” throughout.
Regarding `O=P(O)(O)C(Cl)(Cl)P(=O)(O)O`, the Potency entry with P94_40, in the assay on PAD, in the assay with PC15, in the assay on PC26, in the assay on PC49 and with SC27B was “inactive” throughout. The Potency entry in the assay on TAB109, in the assay on TAB113, in the assay on TAB165 and in the assay with W2 was “inactive” in each case.
For `O=[N+]([O-])c1cc(I)c(O)c(I)c1`, the Potency result in the assay on P94_40, in the assay on PAD, in the assay on PC15, in the assay with PC26, in the assay on PC49 and with SC27B was “inactive” each time. For the same compound, the Potency result with TAB109, in the assay on TAB113, with TAB165 and with W2 was “inactive” in each case.
With `O=C1CN=C(c2ccccc2)c2cc(Cl)ccc2N1CC1CC1`, the Potency result with P94_40, in the assay with PAD, in the assay on PC15, with PC26, with PC49 and in the assay with SC27B was “inactive” throughout. Further, the Potency result in the assay on TAB109, with TAB113 and in the assay on TAB165 was “inactive” throughout.
On to `C=CCN1CCC23c4c5ccc(O)c4O[C@H]2C(=O)CC[C@@]3(O)C1C5` (stereo partly drawn), for which the Potency result with P94_40, with PAD, in the assay with PC15, with PC26, with PC49 and with SC27B was “inactive” each time. Moreover, the Potency result in the assay with TAB109, in the assay on TAB113, in the assay with TAB165 and in the assay with W2 was “inactive” throughout.
Consider `CN1c2ccccc2C(NCCCCCCC(=O)O)c2ccc(Cl)cc2S1(=O)=O` (stereo not drawn), for which the Potency result in the assay on P94_40, in the assay with PAD, in the assay with PC15, with PC26, in the assay with PC49 and in the assay with SC27B was “inactive” each time. Further, the Potency result in the assay with TAB109, in the assay with TAB113, in the assay on TAB165 and in the assay with W2 was “inactive” throughout.
On to `O=C/C=C/c1ccccc1`, for which the Potency result in the assay on P94_40, in the assay on PAD, in the assay with PC15, in the assay on PC26, with PC49 and with SC27B was “inactive” each time. Further, the Potency result in the assay with TAB109, in the assay with TAB113, with TAB165 and in the assay on W2 was “inactive” each time.
Turning to `O=CC=O`, the Potency result with P94_40, in the assay with PAD, in the assay on PC15, in the assay on PC26, with PC49 and in the assay with SC27B was “inactive” in each case. The Potency result with TAB109, in the assay on TAB113, in the assay with TAB165 and in the assay with W2 was “inactive” each time.
Regarding `O=c1[nH]c(=O)n(Cl)c(=O)n1Cl`, the Potency entry with P94_40, in the assay on PAD, in the assay with PC15, in the assay with PC26, in the assay with PC49 and in the assay with SC27B was “inactive” each time. Further, the Potency result in the assay with TAB109, in the assay with TAB113, in the assay with TAB165 and in the assay with W2 was “inactive” in each case.
Consider `CC(N)Cc1ccc(O)cc1` (stereo not drawn), for which the Potency entry in the assay with P94_40, in the assay with PAD, in the assay with PC15, in the assay on PC26, in the assay with PC49 and in the assay with SC27B was “inactive” each time. Moreover, the Potency entry in the assay on TAB109, in the assay on TAB113, in the assay on TAB165 and in the assay with W2 was “inactive” each time.
Consider `COc1ccc(OC)c(C(O)C(C)N)c1` (stereo not drawn), for which the Potency entry in the assay on P94_40, with PAD, in the assay on PC15, in the assay with PC26, in the assay with PC49 and with SC27B was “inactive” throughout. Also, the Potency entry in the assay with TAB109, with TAB113, with TAB165 and in the assay on W2 was “inactive” throughout.
`COc1ccc2c3c1O[C@H]1C(=O)CC[C@H]4[C@@H](C2)N(C)CC[C@]314`: the Potency result with P94_40, in the assay on PAD, in the assay with PC15, with PC26, with PC49 and in the assay on SC27B was “inactive” each time. In addition, the Potency result in the assay with TAB109, in the assay on TAB113 and in the assay on TAB165 was “inactive” each time.
In the case of `ClC1C(Cl)C(Cl)C(Cl)C(Cl)C1Cl` (stereo not drawn), the Potency entry in the assay on P94_40, with PAD, in the assay on PC15, in the assay with PC26, in the assay with PC49 and with SC27B was “inactive” each time. In addition, the Potency result in the assay with TAB109, with TAB113, with TAB165 and in the assay with W2 was “inactive” throughout.
Take `O=C1CC[C@@]2(O)C3Cc4ccc(O)c5c4C2(CCN3CC2CC2)[C@H]1O5` (stereo partly drawn): the Potency result in the assay on P94_40, in the assay on PAD, in the assay on PC15, in the assay with PC26, with PC49 and with SC27B was “inactive” in each case. In addition, the Potency entry with TAB109, in the assay on TAB113 and in the assay with TAB165 was “inactive” throughout.
Take `CCON=O`: the Potency entry in the assay with P94_40, with PAD, with PC15, with PC26, with PC49 and in the assay with SC27B was “inactive” in each case. The Potency entry in the assay on TAB109, with TAB113, in the assay with TAB165 and in the assay with W2 was “inactive” throughout.
Consider `O=C1C2CC=CCC2C(=O)N1SC(Cl)(Cl)Cl` (stereo not drawn), for which the Potency result with P94_40, in the assay on PAD, with PC15, in the assay on PC26, in the assay with PC49 and in the assay on SC27B was “inactive” each time. The Potency result with TAB109, in the assay with TAB113 and in the assay on TAB165 was “inactive” throughout.
Consider `CCNC(C)Cc1cccc(C(F)(F)F)c1` (stereo not drawn), for which the Potency entry in the assay with P94_40, with PAD, in the assay with PC15, in the assay with PC26, in the assay with PC49 and in the assay with SC27B was “inactive” each time. In addition, the Potency result with TAB109, with TAB113 and with TAB165 was “inactive” each time.
`O=C(CCl)c1ccc(Oc2ccc(C(=O)CCl)cc2)cc1`: the Potency entry in the assay on P94_40, in the assay on PAD, in the assay with PC15, with PC26, in the assay on PC49 and in the assay on SC27B was “inactive” in each case. In addition, the Potency result with TAB109, in the assay with TAB113, in the assay on TAB165 and in the assay with W2 was “inactive” each time.
With `ClCC1CO1` (stereo not drawn), the Potency result in the assay with P94_40, with PAD, in the assay on PC15, with PC26, in the assay with PC49 and in the assay with SC27B was “inactive” each time. Moreover, the Potency result with TAB109, with TAB113, in the assay on TAB165 and in the assay on W2 was “inactive” in each case.
For `C=CCN(C1=NCCN1)c1c(Cl)cccc1Cl`, the Potency entry with P94_40, in the assay on PAD, in the assay with PC15, in the assay on PC26, in the assay on PC49 and in the assay with SC27B was “inactive” each time. The Potency result with TAB109, in the assay with TAB113, in the assay on TAB165 and in the assay on W2 was “inactive” in each case.
On to `CCC1(c2ccccc2)C(=O)NC(=O)N(C(=O)c2ccccc2)C1=O` (stereo not drawn), for which the Potency entry with P94_40, with PAD, in the assay with PC15, in the assay on PC26, in the assay with PC49 and in the assay on SC27B was “inactive” throughout. For the same compound, the Potency result in the assay with TAB109, with TAB113 and with TAB165 was “inactive” in each case.
